# Test results from PubChem BioAssay.
# Activity calls are given as the source filed them. Unless noted, no rule for the calls is given here.
# Key:
# [1] = system: XIP peptide (Xip251-270) binding; assay: small-molecule binders of XIP peptide, primary screen, biochemical, small-molecule microarray, fluorescence 635/667 nm, 0.1 µg/mL protein (AID 1182); settings: fluorescent protein binding, 635 nm, higher = more signal, called active from +8 up or from −8 down
# XIP peptide (Xip251-270) = assay: small-molecule binders of XIP peptide, primary screen, biochemical, small-molecule microarray, fluorescence 635/667 nm, 0.5 µg/mL protein (AID 1183); settings: small-molecule microarray binding, fluorescence 635 nm; higher = more signal
# [2] = Plasmodium falciparum growth inhibition, primary screen, strain 3D7, DAPI fluorescence, 100 nL (AID 1184);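 also: parasites grown inside human red blood cells in medium with human serum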; settings: P. falciparum 3D7 growth, 3 d, higher = more signal
# [3] = target: Homeobox protein Hox-A13 (Mus musculus) (UniProt Q62424); assay: inhibitors of HoxA13-DNA binding, primary screen, biochemical, fluorescence polarization, labeled oligonucleotide (AID 1185); settings: 15 min, higher = more signal, called active from +8 up or from −8 down
# Chain of Homeobox protein Hox-A13 (Mus musculus) (Q62424 whole entry, looked up): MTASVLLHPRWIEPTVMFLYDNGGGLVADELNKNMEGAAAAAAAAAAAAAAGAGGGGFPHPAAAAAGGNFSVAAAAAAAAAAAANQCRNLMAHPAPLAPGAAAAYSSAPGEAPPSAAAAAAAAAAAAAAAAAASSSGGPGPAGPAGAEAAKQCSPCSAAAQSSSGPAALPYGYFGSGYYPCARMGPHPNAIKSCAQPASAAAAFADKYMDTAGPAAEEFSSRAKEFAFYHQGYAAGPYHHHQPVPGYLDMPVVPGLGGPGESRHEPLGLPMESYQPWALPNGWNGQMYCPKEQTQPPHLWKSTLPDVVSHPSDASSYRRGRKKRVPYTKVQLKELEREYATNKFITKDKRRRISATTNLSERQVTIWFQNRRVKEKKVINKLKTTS
# [4] = inhibitors of hydroxyurea-induced Chk1 phosphorylation, primary screen, imaging, HeLa, phospho-Chk1 antibody, percent positive cells (AID 1186); settings: hydroxyurea-induced phospho-Chk1 immunofluorescence imaging, higher = more signal
# [5] = inhibitors of hydroxyurea-induced Chk1 phosphorylation, primary screen, imaging, HeLa, phospho-Chk1 nuclear intensity (AID 1187); settings: hydroxyurea-induced phospho-Chk1 immunofluorescence imaging, higher = more signal
SMILES,composite z-score [1],composite z-score (XIP peptide (Xip251-270)),z-score [2],z-score [3],z-score [4],z-score [5]
CN(C)CCCCNC(=O)[C@H]1C[C@H]2C(=O)N[C@@H](CCCCN(C)C)C(=O)N2[C@H]1c1ccc(O)cc1,0.0043 (inactive),0.269,-0.435,0.0335 (inactive),-1.63 (inactive),-1.46 (inactive)
C=CC[C@]1(C(=O)NCC(O)CO)N=C(c2ccc(OCCCO)cc2)O[C@H]1c1ccccc1CN=[N+]=[N-] (stereo not given in full),0.513 (inactive),-0.201,-2.5,-3.62 (inactive),-0.116 (inactive),-0.482 (inactive)
COc1ccc([Si](C)(C)[C@@H]2[C@@H](CC(=O)N(CCO)Cc3ccccc3)O[C@]3(C(=O)N(Cc4cccc(I)c4)c4ccccc43)[C@H]2C)cc1,0.479 (inactive),0.252,-2.86,-1.79 (inactive),0.55 (inactive),0.828 (inactive)
CC(C)C[C@@H]1NC(=O)[C@@H]2C[C@H](C(=O)NCCCCCCNC(=O)CS)[C@H](c3ccc(O)cc3)N2C1=O,3.03 (inactive),0.843,-1.19,-2.01 (inactive),-0.265 (inactive),-0.1 (inactive)
Cc1c(NC(=O)/C(C#N)=C/C=C/c2ccc([N+](=O)[O-])cc2)c(=O)n(-c2ccccc2)n1C,1.97 (inactive),0.77,-0.363,-4.12 (inactive),-0.023 (inactive),0.501 (inactive)
COC(=O)[C@H]1N=C(c2ccc(OCCCO)cc2)O[C@H]1c1ccccc1N=[N+]=[N-],0.363 (inactive),0.75,-2.1,-4.13 (inactive),-0.0771 (inactive),0.193 (inactive)
CCOC(=O)C=C1C[C@@H](c2cccc([N+](=O)[O-])c2)O[C@@H](c2cccc([N+](=O)[O-])c2)O1,0.232 (inactive),0.673,-2.18,0.392 (inactive),-0.447 (inactive),-0.443 (inactive)
C=C(C)C1CN([C@H](CO)c2ccccc2)C(=O)/C1=C\c1ccccc1 (stereo not given in full),-0.598 (inactive),0.36,-1.9,-1.05 (inactive),-0.484 (inactive),-0.234 (inactive)
C=C(/C=C\CNS(=O)(=O)c1ccc(C)cc1)[C@H](O)[C@H]1CCCN1S(=O)(=O)c1ccccc1[N+](=O)[O-],-0.167 (inactive),-0.167,-1.8,-5.5 (inactive),-0.225 (inactive),0.161 (inactive)
CC(C)C[C@@H]1NC(=O)[C@H]2C[C@@H](C(=O)O)[C@@H](c3cccc(OCCO)c3)N2C1=O,0.693 (inactive),0.737,-0.404,-2.46 (inactive),-0.03 (inactive),-0.134 (inactive)
C[N+](C)(C)CCCC[C@@H]1NC(=O)[C@H]2C[C@@H](C(=O)O)[C@@H](c3ccc(O)cc3)N2C1=O,0.154 (inactive),0.274,0.115,-1.42 (inactive),-0.349 (inactive),-0.313 (inactive)
C=CCC(OC(C)=O)[C@@H]1[C@@H](N(Cc2ccc(-c3ccccc3)cc2)C(=O)Cc2ccc(OC)cc2)c2cc(OCCCO)ccc2N1C(=O)Cc1ccc(OC)cc1 (stereo not given in full),0.497 (inactive),-0.243,-1.97,-2.75 (inactive),0.684 (inactive),0.763 (inactive)
C=CCNC(=O)[C@@H]1[C@H]2C(=O)O[C@H](c3ccccc3)[C@H](c3ccccc3)N2[C@H](c2ccc(O)cc2)[C@@]12C(=O)Nc1ccc(C#CC3=CCCCC3)cc12,1.79 (inactive),0.716,0.155,0.828 (inactive),0.0206 (inactive),-0.275 (inactive)
COc1ccc(NN2C(C(O)c3ccc(F)cc3)C=CC3C(=O)N(C4CCCCC4)C(=O)C32)cc1 (stereo not given),0.331 (inactive),0.878,-0.517,-4.3 (inactive),0.472 (inactive),0.0539 (inactive)
COc1ccc([Si](C)(C)[C@H]2[C@H](CC(=O)N3CCC[C@H]3CO)O[C@@]3(C(=O)N(C)c4ccccc43)[C@@H]2C)cc1,-0.216 (inactive),0.924,1.07,-3.41 (inactive),-0.529 (inactive),-0.766 (inactive)
COc1ccc([Si](C)(C)[C@H]2[C@H](CCO)O[C@@]3(C(=O)N(Cc4ccccc4)c4ccc(NC(=O)[C@H](C)O)cc43)[C@@H]2C)cc1,-0.0359 (inactive),-0.313,-2.6,-5.67 (inactive),-1.59 (inactive),-0.751 (inactive)
CCCNC(=O)[C@@]1(Sc2ccc(C)cc2)CC(=O)N(Cc2cc(C(F)(F)F)cc(C(F)(F)F)c2)[C@@H]1c1ccc(CO)cc1,-0.0515 (inactive),0.136,-1.1,-0.323 (inactive),-0.0515 (inactive),0.0821 (inactive)
COC(=O)[C@@]1(Cc2ccccc2)[C@H]2c3cc(C(=O)N(C)C)n(CCF)c3C[C@H]2CN1C(=O)c1ccccc1,1.3 (inactive),-0.504,-0.684,-4.95 (inactive),-0.441 (inactive),-0.748 (inactive)

SMILES,composite z-score [1],composite z-score (XIP peptide (Xip251-270)),z-score [2],z-score [3],z-score [4],z-score [5]
COc1cccc(C)c1NC(=O)O[C@H]1[C@H](OC(=O)Nc2ccccc2-c2ccccc2)[C@@H](OC(=O)Nc2ccccc2-c2ccccc2)[C@@H](OC)O[C@@H]1CO,1.22 (inactive),0.89,-2.26,-3.57 (inactive),0.609 (inactive),0.604 (inactive)
CCOC(=O)C[C@H]1[C@H](OC(=O)c2cc3ccccc3oc2=O)[C@@H](NC(=O)c2ccc(-c3ccccc3)cc2)c2cc(OCCCO)ccc2N1C(=O)Cc1ccc(OC)cc1,0.108 (inactive),0.437,-0.638,-3.12 (inactive),0.105 (inactive),-0.0512 (inactive)
COCCOC(=O)N1C(=O)[C@@]2(c3ccccc31)[C@H](C(=O)Nc1nc3ccccc3s1)[C@H]1C(=O)O[C@H](c3ccccc3)[C@H](c3ccccc3)N1[C@@H]2c1ccccc1OCCO,0.238 (inactive),0.801,-1.68,-0.587 (inactive),0.152 (inactive),0.367 (inactive)
O=C(NCC(F)(F)F)[C@@H]1c2ccccc2C(=O)N(Cc2cc(C(F)(F)F)cc(C(F)(F)F)c2)[C@H]1c1ccc(CO)cc1,-0.398 (inactive),0.637,0.362,-2.44 (inactive),-0.373 (inactive),-0.356 (inactive)
CN1C(=O)C2C=CC(C(O)COCc3ccccc3)N(Nc3ccc([N+](=O)[O-])cc3[N+](=O)[O-])C2C1=O (stereo not given),0.649 (inactive),0.544,0.391,-4.41 (inactive),-0.589 (inactive),-0.803 (inactive)
COC(=O)[C@H](Cc1ccccc1)N1CC(C)(OC)O[C@@H](Cc2ccccc2)[C@H]1/C=C/C1CC1 (stereo not given in full),0.242 (inactive),-0.128,0.291,-4.77 (inactive),0.512 (inactive),1.22 (inactive)
CC[C@H]1C2=C3C(CC[C@H]4C(OCc5ccc(F)cc5C(F)(F)F)OC[C@](C)([C@@H]34)N(C(=O)OC(C)(C)C)C2)C(COC(C)=O)C1COC(C)=O (stereo not given in full),0.28 (inactive),0.633,-1.24,-3.07 (inactive),0.127 (inactive),0.294 (inactive)
NCCCCCCNC(=O)[C@@H]1C[C@@H]2C(=O)NCC(=O)N2[C@@H]1c1cccc(OCCO)c1,0.592 (inactive),0.354,0.418,-1.96 (inactive),0.13 (inactive),0.118 (inactive)
OCCCc1cc[n+](Cc2cc3c(cc2Br)OCO3)cc1,0.0084 (inactive),0.579,-1.96,-2.45 (inactive),-0.0355 (inactive),0.0561 (inactive)
O=C1OC[C@@H](c2ccccc2)n2cc(/C=C/c3ccccc3)cc21,0.623 (inactive),0.505,-0.0812,0.816 (inactive),-0.481 (inactive),-0.268 (inactive)
COC(=O)c1c2oc(c1C(=O)OC)C(=O)N[C@H](Cc1ccccc1)Cn1cc(nn1)C1(CCCCC1)NC(=O)N[C@H](CO)CC2,0.772 (inactive),-0.652,0.764,-3.34 (inactive),-0.0529 (inactive),-0.669 (inactive)
COc1ccc(CCNC(=O)[C@@]2(C)c3ccccc3C(=O)N(Cc3ccc(OC(F)(F)F)cc3)[C@H]2c2ccc(CO)cc2)cc1,1.06 (inactive),0.666,-1.21,-4.22 (inactive),-0.141 (inactive),-0.102 (inactive)
CC1CC/C=C\[C@H]2OC34C=CCN(CCN5CCOCC5)C(=O)[C@H]3N(C(CO)C(C)C)C(=O)[C@@H]4C2C(=O)O1 (stereo not given in full),0.287 (inactive),0.054,-0.0648,-7 (inactive),0.607 (inactive),0.284 (inactive)
CC(C)Cc1ccc(CN2CC[C@@H](NC(=O)c3ccccc3)C2)cc1,0.321 (inactive),0.447,-1.68,-1.52 (inactive),-0.681 (inactive),-0.744 (inactive)
CC(C)(C)OC(=O)CC[C@]1(C(=O)N2CCOCC2)COC(c2ccc(OCCCO)cc2)=N1,-0.199 (inactive),0.0906,0.33,-3.78 (inactive),-0.16 (inactive),-0.0926 (inactive)
Cc1ccc(S[C@]2(C(=O)NCCN3CCOCC3)CC(=O)N(C(C)C)[C@@H]2c2ccc(CO)cc2I)cc1,0.342 (inactive),0.93,-0.191,-3.43 (inactive),-0.395 (inactive),-0.0483 (inactive)
COCCOC(=O)N1C(=O)[C@@]2(c3cc(C#CC4(O)CCCCCC4)ccc31)[C@H](C(N)=O)[C@H]1C(=O)O[C@H](c3ccccc3)[C@H](c3ccccc3)N1[C@@H]2c1ccc(OCCO)cc1,1.56 (inactive),0.73,-1.62,-0.51 (inactive),-0.0908 (inactive),-0.524 (inactive)
